This is a sample that favours compounds with a hit; in the whole collection about 1.3% have one here.
CRFBP-R2 agonist: CRF-BP/CRF-R2 complex agonism | HEK293 CRF-R2/CRF-BP, calcium dye fluorescence (FLIPR); percent of saturating CRF peptide response | activation, % at 13.2 µM | 0.46% of 350,000 active | AID 588473;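 active means activation of at least 50%, plus an integration ratio under a set limit after plate pattern correction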;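 further: plate controls were neutral control wells without compound for no effect and CRF at EC100 for full effect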
LANA DNA inh: inhibitors of KSHV LANA C-terminal domain DNA binding | AID 504423 | MBP-C-LANA/FAM-LBS DNA binding, fluorescence polarization | 0.078% of 340,000 active | inhibition, % at 9 µM;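 active means highest replicate inhibition at or above 60% at 9 µM, even if other replicates fall short; inactive means all replicates below 60% inhibition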;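 further: 0% = neutral control wells and 100% = 4 µM acridine orange control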
RTF Ca sens act: increases calcium sensitivity of human cardiac regulated thin filaments. AID 493008. 0.24% of 340,000 active. P19429+P45379. IANBD-labeled TnC RTF fluorescence at EC20 calcium; 0% EC20 calcium, 100% full calcium. activation, % at 7.2 µM;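 active means activation above the mean over all tested compounds plus 3 SD, cut at about 30% in these data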;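 further: rise in fluorescence read as greater calcium sensitivity of cardiac thin filaments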
CRFBP-R2 block: antagonists of CRF-binding protein/CRF-R2 receptor complex | HEK293 CRF-R2/CRF-BP, CRF-induced calcium fluorescence | AID 588475 | 0.59% of 350,000 active | inhibition, % at 11.8 µM;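 active means inhibition of the ligand-induced calcium signal above about 50% at the single tested concentration, limit read from the data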
Keap1-Nrf2 PPI: Keap1-Nrf2 (human) interaction inhibition | Keap1 Kelch-Nrf2 peptide fluorescence polarization, 1536-well | 0.15% of 340,000 active | Q14145 | AID 504523 | inhibition, % at 9.4 µM; in the data active means inhibition above about 12%;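 further: human Keap1 Kelch domain with fluorescein labeled Nrf2 9mer peptide probe; 0% = neutral control wells and 100% = peptide positive control; higher means more block of Keap1 binding to Nrf2 peptide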
Target sequence (Q14145 whole entry, looked up, the tested form may be a part): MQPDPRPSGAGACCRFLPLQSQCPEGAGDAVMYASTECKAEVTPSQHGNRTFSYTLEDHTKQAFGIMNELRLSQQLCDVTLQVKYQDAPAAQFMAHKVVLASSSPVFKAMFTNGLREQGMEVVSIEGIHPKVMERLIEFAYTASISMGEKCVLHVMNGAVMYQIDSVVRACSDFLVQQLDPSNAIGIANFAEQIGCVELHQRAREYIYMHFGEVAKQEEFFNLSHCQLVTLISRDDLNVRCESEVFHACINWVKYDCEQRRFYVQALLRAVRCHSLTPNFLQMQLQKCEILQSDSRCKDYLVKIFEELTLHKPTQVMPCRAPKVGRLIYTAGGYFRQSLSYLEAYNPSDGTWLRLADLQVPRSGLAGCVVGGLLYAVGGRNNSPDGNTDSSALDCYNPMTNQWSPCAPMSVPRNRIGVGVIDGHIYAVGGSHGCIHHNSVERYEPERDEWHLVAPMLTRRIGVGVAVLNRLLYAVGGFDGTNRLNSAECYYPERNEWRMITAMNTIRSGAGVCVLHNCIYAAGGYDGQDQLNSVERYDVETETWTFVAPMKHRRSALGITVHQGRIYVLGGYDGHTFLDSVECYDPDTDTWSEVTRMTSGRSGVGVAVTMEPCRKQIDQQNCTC
RTF Ca sens inh: cardiac RTF calcium desensitization; P19429+P45379; IANBD-labeled cardiac RTF, Ca2+ fluorescence; inhibition, % at 7.15 µM; 0.12% of 340,000 active;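 active means inhibition above the mean inhibition of all tested compounds plus 3 SD, cut at about 17% in these data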;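 further: assay run at fixed EC70 calcium of 1.6 mM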
Active calls of the source: *; i = inactive; ? = inconclusive; . = no result given; ! = not confirmed by another sample.

SMILES	CRFBP-R2 agonist	LANA DNA inh	RTF Ca sens act	CRFBP-R2 block	Keap1-Nrf2 PPI	RTF Ca sens inh
CC(=O)c1c(C)n(-c2ccccc2Br)c2ccc(O)cc12	-6	1	7	-59	-2	-7
CCc1ccc(NC(=O)C(CC)c2ccccc2)cc1 (centres undefined)	60*	1	2	-65	-3	-8
CC1(C)CCN2CCC(C)(C)c3c(O)ccc1c32	118*	28	85*	-82	-16	-167
Cc1cc(C)nc(SCCCNCc2ccc(Br)cc2)n1	-1	-2	32*	-6	-5	-1
O=C(NCc1cccc(Cl)c1)C1CCC(=O)N(CC2CCCCC2)C1 (centres undefined)	-4	0	-1	86*	0	-6
CN(CC(=O)Nc1ccc(Cl)c(C(F)(F)F)c1)C(=O)C1CC(=O)N(Cc2ccco2)C1 (centres undefined)	-1	0	-1	7	-3	9
O=C(CN1CCC(C(=O)c2ccc3c(c2)OCCO3)CC1)Nc1ccccc1F	3	-2	-4	-1	-2	-26
CC1C/C(=N\NC(=O)c2ccc([N+](=O)[O-])cc2)CC(C)(C)C1 (centres undefined)	5	0	-3	72*	-5	-7
Cc1ccc(/C=c2/sc3nnc(-c4ccccc4Cl)n3c2=O)o1	-1	1	-1	-21	-3	-4
CC(NC(=O)CC(c1ccccc1)c1cc(Cl)ccc1O)c1ccccc1 (centres undefined)	-2	1	-1	52*	-7	-2
COc1ccccc1N1CCN(CC(=O)Nc2c(C)n[nH]c2C)CC1	-4	-2	0	68*	-6	-1
COc1ccc(O)c(/C=C2/SC(=S)N(Cc3ccccc3)C2=O)c1	74*	-3	81*	-74	-2	-56
CC(C)Cc1ccc(C(C)C(=O)Nc2ccccc2O)cc1 (centres undefined)	77*	-2	3	-29	-6	-7
COc1cc(/C=C2\SC(=O)N(c3ccccc3Cl)C2=O)cc([N+](=O)[O-])c1O	-1	1	-3	88*	0	9
CN1CCCc2cc3c(C(F)(F)F)cc(=O)oc3nc21	212*	-21	38*	-92	?	-58
CCCN(CCC)CCNC(=O)CCC(=O)Nc1ccc2nc(N3CCOCC3)cc(C)c2c1	3	1	9	10	-1	-8
CC1(C2CC2)NC(=O)N(CC(=O)Nc2ccccc2F)C1=O (centres undefined)	3	2	-3	54*	-1	-13
CCOC(=O)C(C(=O)OCC)c1cc(Br)c2noc3c2c1C(=O)c1ccccc1-3	6	8	96*	23	3	-145
COc1cccc(OC)c1C(=O)NC(=S)N1CCOCC1	-2	-2	5	13	0	-2
COC(=O)c1cc(OC)c(OC)cc1NC(=O)C(C)Sc1ccc(C)cc1 (centres undefined)	-1	2	3	50*	-1	-6
Cc1ccc(Oc2ccc(C(=O)NCc3ccncc3)cc2)cc1	2	-1	-3	79*	1	-16
COc1ccc(C2C(C#N)=C(N)Oc3cc(O)ccc32)cc1OC (centres undefined)	3	1	2	-11	-2	-6
Cc1ccccc1OC(C)C(=O)Nc1ccc2c(c1)OCCO2 (centres undefined)	0	1	1	14	4	-4
COc1cccc(-c2cc(C(=O)N3CCN(Cc4ccc5c(c4)OCO5)CC3)on2)c1	0	0	-1	-23	-2	-1
O=c1c2ccccc2c(-c2cccc(C(F)(F)F)c2)nn1-c1ccccc1	2	-1	-8	0	-2	5
SMILES	CRFBP-R2 agonist	LANA DNA inh	RTF Ca sens act	CRFBP-R2 block	Keap1-Nrf2 PPI	RTF Ca sens inh
COc1ccc(C(=O)N(Cc2ccccc2)c2cccc(C)c2)cc1	0	0	-2	0	-3	0
CCN1CCN(C(=O)c2cc(S(=O)(=O)N3CC(C)CC(C)C3)ccc2Cl)CC1 (centres undefined)	0	.	3	-15	.	4
O=C(CCN1C(=O)/C(=C\c2ccco2)SC1=S)Nc1ccc(C(=O)O)c(O)c1	-1	83*	-8	0	-2	6
CCC(=O)OCCNc1cc(SCCC(=O)OC)c2nonc2c1[N+](=O)[O-]	-1	-1	7	11	-3	-10
O=C(C1=NN(c2ccccc2)C2C(=O)N(c3ccc(Cl)cc3)C(=O)C12)c1ccccc1 (centres undefined)	48	4	38*	-57	-4	-30
C=CCn1c(C)cc(C)c(C#N)c1=O	-1	-1	-6	2	2	-8
COc1cc(/C=N/NC(=O)c2ccoc2C)cc(OC)c1OC	-1	-1	5	2	-5	-6
COc1ccccc1OCC(=O)NCC1CCCN(C(=O)c2ccccc2C(C)=O)C1 (centres undefined)	1	0	5	68*	-1	-1
C=CCOC(=O)C1=C[C@@H](c2csc3ccccc23)C[C@@H](OCc2ccc(CO)cc2)O1	0	-2	7	9	-9	5
O=C(CCl)Nc1ccccc1Sc1ccc(Cl)cc1	1	0	9	67*	-1	-6
CN(C)c1ccc(/C=C2\C(=N)N3N=C(CC(=O)N4CCCCC4)SC3=NC2=O)cc1	55*	-11	29	-65	-12	-20
Cc1ccc(S(=O)(=O)Oc2ccc(C(c3c(C)[nH][nH]c3=O)c3c(C)[nH][nH]c3=O)cc2)cc1	126*	-1	-8	-160	-1	3
O=c1ccc2cc3c([nH]c4ccc(Br)cc43)oc-2c1O	.	10	-32	.	55*	24*
Cc1c(C(=O)N2CC(C(=O)N3CCCCC3)Oc3ccccc32)oc2ccccc12 (centres undefined)	-1	0	-2	75*	-4	-13
O=C(CNC(=S)NC(=O)c1ccc(Cl)cc1)c1ccccc1	0	-1	-5	-48	-2	2
COc1ccc(CNC(=O)c2sc(=S)n(-c3ccc(OC)cc3)c2N)cc1	-1	-1	-2	66*	-5	3
CC1(C)Cc2c(sc(/N=C/N3CCCC3)c2C#N)C(C)(C)N1	10	1	1	62*	3	-17
CCOC(=O)/C(=C/C1=CC(=C/N(C)C)/C(=O)O1)C(C)=O	29	-35	53*	-10	-141	-56
COc1ccccc1-n1c(SCC(=O)N2CCc3ccccc32)nc2c(c1=O)SCC2	0	-1	4	20	-2	-2
COc1cccc(NC(=O)CSc2nc3ccccc3c(=O)n2CCCC(=O)NCCCN2CCOCC2)c1	-3	0	-6	7	2	-2
Cc1ccc(CNC(=O)CSc2nc(=O)n3cccc(C)c3n2)cc1	-2	1	-3	-6	-3	3

Screens as filed in PubChem BioAssay.
